Test results: ChEMBL document CHEMBL4296182, “CO-ADD screening of NIH NCI Diversity Set V”
For part of these data: Results with a measured potency or affinity are listed apart.

Legend:
Staphylococcus aureus = experiment: Antibacterial activity against Staphylococcus aureus MRSA ATCC 43300 (CO-ADD:GP_020); MIC in CAMBH media using NBS plates, by Resazurin F(560/590); format: functional; details: Concentration 20 uM, ASSAY_TEST Inhibition of Bacterial Growth, detection method Resazurin, Fluorescence (ex560/em590), MEDIA CAMHB, plate type 384well, CORNING #3640, time 18 hr
Acinetobacter baumannii = experiment: Antibacterial activity against Acinetobacter baumannii ATCC 19606 (CO-ADD:GN_034); MIC in CAMBH media using NBS plates, by Resazurin F(560/590); format: functional; details: Concentration 20 uM, ASSAY_TEST Inhibition of Bacterial Growth, detection method Resazurin, Fluorescence (ex560/em590), MEDIA CAMHB, plate type 384well, CORNING #3640, time 18 hr
Escherichia coli = experiment: Antibacterial activity against Escherichia coli ATCC 25922 (CO-ADD:GN_001); MIC in CAMBH media using NBS plates, by Resazurin F(560/590); format: functional; details: Concentration 20 uM, ASSAY_TEST Inhibition of Bacterial Growth, detection method Resazurin, Fluorescence (ex560/em590), MEDIA CAMHB, plate type 384well, CORNING #3640, time 18 hr
Klebsiella pneumoniae = details: Concentration 20 uM; ASSAY_TEST Inhibition of Bacterial Growth; detection method Absorption (OD600); MEDIA CAMHB; plate type 384well; NBS; CORNING #3640; time 18 hr
Candida albicans = details: 20 µM
Cryptococcus neoformans = details: Concentration 20 uM; ASSAY_TEST Inhibition of Fungal Growth; detection method Resazurin; Absorption (OD600-OD570); plate type 384well; NBS; CORNING #3640

Row | SMILES | Inhibition (Staphylococcus aureus) | Inhibition (Acinetobacter baumannii) | Inhibition (Escherichia coli) | Inhibition (Klebsiella pneumoniae) | Inhibition (Candida albicans) | Inhibition (Cryptococcus neoformans)
1 | Cc1cccc2c1c1ccc3c(c1n2C)C(=O)C=CC3=O | -3.83% | -13.4% | 14.66% | 10.43% | 16.9% | 1.61%
2 | C=C(C)c1nc(Oc2ccccc2)nc(Oc2ccccc2)n1 | 19.07% | 6.26% | 6.34% | 11.06% | 0.6% | -9.97%
3 | Cc1ccc(NC(=O)Nc2c(Cl)cccc2Cl)cn1 | 20.25% | -2.44% | -14.35% | 6.22% | 3.4% | 18.5%
4 | O=C1Nc2ccccc2C1(c1ccc(O)cc1)c1ccc(O)cc1 [OXYPHENISATINE] | 24.64% | -10.84% | 13.68% | 5.85% | 2.96% | -4.24%
5 | CCOC(=O)c1ccc2c(c1)NCc1cccc(OC)c1O2 | 4.26% | -16.83% | 9.22% | 6.83% | 9.96% | -17.21%
6 | CC(C)=CCC/C(C)=C\C(N)=O | -1.13% | -1.29% | 11.31% | -1.44% | -0.52% | -3.28%
7 | COc1cnc(SC)nc1Nc1ccc(C#N)cc1 | 3.83% | 28.01% | 14.33% | 23.54% | 4.47% | -3.99%
8 | N#Cc1c(N)nc(N)nc1Nc1ccc(Br)cc1 | 13.29% | -8.2% | -5.32% | 20.88% | 2.67% | -16.04%
9 | COC(=O)C1(C(=O)OC)C2C(=O)C3C(C21)C3(C(=O)OC(C)(C)C)C(=O)OC(C)(C)C (stereo not given) | 5.34% | -10.49% | 12.49% | 9.29% | 0.63% | -1.86%
10 | COC(=O)C1=CC(=O)N2CCN=C2S1 | 6.62% | 15.89% | -3.52% | 13.6% | 3.42% | -1.02%
11 | O=C1OCC/C1=C\NCCCCCCCCN/C=C1\CCOC1=O | -2.67% | 17.83% | 3.41% | 9.43% | 0.08% | -12.67%
12 | CCC(C)(C)c1ccc(Oc2cccc(C(=O)O)c2)cc1 | -8.99% | 14.6% | -8.34% | 17.33% | 8.87% | -6.24%
13 | COC(=O)Cc1[nH]c(O)nc1C(=O)OC | 5.51% | -8.26% | 3.06% | 20.66% | -0.45% | -7.96%
14 | Cc1cc(=O)c2c(o1)C(=O)c1occc1C2=O | -16.99% | -9.35% | -16.26% | 2.36% | 7.04% | 24.84%
15 | Cn1c(SCc2ccccn2)nc2c1c(=O)[nH]c(=O)n2C | 7.99% | -7.81% | 13.96% | 9.58% | 0.41% | -8.81%
16 | N#CCCCCN1CCCC1 | 4.35% | -8.73% | 3.27% | 18.95% | -1.32% | -2.95%
17 | O=C(Nc1ccc(Oc2ccc(NC(=O)Nc3ccccc3Cl)cc2)cc1)Nc1ccccc1Cl | 19.6% | -10.42% | 14.43% | 12.03% | 16% | 6.13%
18 | CCOc1ccc(NC(=O)Nc2cc(C(C)C)ccc2C)cc1 | -18.22% | 0.23% | -12.49% | 0.84% | 0.78% | 21.16%
19 | Cc1cc2nc(-c3ccccn3)c(-c3ccccn3)nc2cc1C | -0.99% | 3.74% | 8.69% | 9.38% | 1.37% | -10.29%
20 | O=C(O)C(Cc1ccccc1N(CCO)CCO)N1C(=O)c2ccccc2C1=O (stereo not given) | 11.82% | 6.12% | 3.59% | 11.57% | 0.11% | -6.78%
